JMJD2A Tudor = qHTS Assay for Inhibitors of JMJD2A-Tudor Domain; Lysine-specific demethylase 4A (Homo sapiens), O75164; AlphaScreen JMJD2A-Tudor / H3K4me3 peptide binding; Potency, µM (top dose mostly 114 µM), for the others: at the highest dose activity change, negative = inhibition, hits mostly inhibitors; 390,000 compounds, 4.4% hits; note: % is set by controls: 0 for no effect and ±100 for the full control effect; nearly all actives have a fitted effect of over 50% in size
G9a inh = qHTS Assay for Inhibitors of Histone Lysine Methyltransferase G9a | Potency, µM (highest dose often 102 µM), inactives show at the highest dose activity, negative = inhibition, most hits filed as inhibitors | 350,000 compounds, 8.8% hits | AID 504332, 2011 | G9a H3K9 monomethylation, AlphaScreen, 2 h | Histone-lysine N-methyltransferase EHMT2 (Homo sapiens), Q96KQ7; note: % is set by controls: 0 for no effect and ±100 for the full control effect; nearly all actives have a fitted effect of over 75% in size
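Signal arises when biotinylated H3K9 peptide, once monomethylated, bridges streptavidin donor and antibody-captured acceptor beads. Enzyme at 20 nM was preincubated 15 min with test compounds; peptide 500 nM and SAM 20 uM then reacted for 2 h.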
BAZ2B block = qHTS Assay for Inhibitors of BAZ2B; 360,000 compounds, 4.4% hits; AlphaScreen BAZ2B-H3K14Ac peptide displacement; Bromodomain adjacent to zinc finger domain protein 2B (Homo sapiens), Q9UIF8; AID 504333, 2011; Potency, µM (top dose mostly 114 µM), for the others: at the top dose activity change, negative = inhibition, usual class: inhibitors; note: % is set by controls: 0 for no effect and ±100 for the full control effect; nearly all actives have a fitted effect of over 60% in size
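Inhibition is scored as reduced AlphaScreen emission. The BAZ2B/b-H3(5-23)K14Ac complex (50 nM each) in PBS pH 7.4, 0.01% Tween-20 meets compound (up to 110 uM) for 30 min at RT before bead addition.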
HP1b binding inh = HTS for Inhibitors of HP1-beta Chromodomain Interactions with Methylated Histone Tails; 390,000 compounds, 0.56% hits; Chromobox protein homolog 1 (Homo sapiens), P83916; Potency, µM (titrated, usually from 114 µM), for inactives: at the top dose activity change, negative = inhibition, most hits filed as inhibitors; AID 540317, 2011; AlphaScreen HP1-beta / biotin-H3K9me3 peptide binding; note: nearly all actives have a fitted effect of over 70% in size
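AlphaScreen: HP1-beta (50 nM) preformed 30 min with biotin-H3(1-18)K9me3 peptide (50 nM) in PBS pH 7.4, 0.01% Tween-20. Compound added for 30 min at RT, then streptavidin donor/nickel chelate acceptor beads (10 ug/mL) for 30 min.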
L3MBTL1 block = qHTS Assay for the Inhibitors of L3MBTL1; AlphaScreen L3MBTL1–H3K9me1 peptide binding; Potency, µM (top dose mostly 57.1 µM), for inactives: top-dose activity, negative = inhibition, hits mostly inhibitors; 230,000 compounds, 0.66% hits; AID 485360, 2010; note: % is set by controls: 0 for no effect and ±100 for the full control effect; nearly all actives have a fitted effect of over 60% in size
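L3MBTL1 (50 nM) pre-complexed 30 min with biotinylated H3(1-15)K9me1 peptide (75 nM), then compounds added for 30 min at room temperature; AlphaScreen streptavidin donor/nickel chelate acceptor beads (10 ug/mL final) read after 30 min dark incubation.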
Numbers without * were called inactive; ? = inconclusive; nt = no result shown; ! = a repeat was not active; [ ] = remark or other dose. Rows were chosen to be rich in hits. Some 11% of all compounds tested hit in one or more screens of this group. Calls come from the whole dose curve; as a rule, active = well fitted inhibition curve with a large enough effect; inconclusive = small, poorly fitted or top-dose-only effect; inactive = no such curve, though single readings can be large or run the other way. Potency is the fitted concentration of half-maximal effect.

SMILES | JMJD2A Tudor | G9a inh | BAZ2B block | HP1b binding inh | L3MBTL1 block
NNC(=O)c1cc2sccc2s1 | -13.8% | 0.9% | -13.2% | 18.7% | 6.7%
Cc1cc(N/N=C/c2ccccc2O)c2ccccc2n1 | ? | nt | ? | -5.2% | -5.8%
CC1=C(C(=O)Nc2ccc(C)cc2C)C(c2ccc(O)cc2)n2nnnc2N1 (stereo not drawn) | -8.2% | -26.5%[59 µM] | -4.4% | 25.0% | nt
Cc1cc(C)c(NC(=O)CCn2c(=O)c3cccn3c3ccccc32)c(C)c1 | -25.7% | -10.0%[59 µM] | -35.6% | -3.8% | nt
CC(=O)c1ccc(OCC(=O)Nc2ccc(N3CCCCC3)cc2)cc1 | ? | -17.2%[12.7 µM] | 44.7µM* | ? | -18.7%
COc1ccc(Cn2ccc3nc(C)c(C(=O)N4CCN(c5ccccc5F)CC4)cc3c2=O)cc1 | -32.0% | 5.7%[59 µM] | ? | 4.8% | nt
CC(NC(=O)CCn1c(=S)[nH]c2ccsc2c1=O)c1ccccc1 (stereo not drawn) | -25.1% | 28.2µM* | 3.0% | 19.8% | nt
COCCCNC(=O)C[C@H]1C[C@H](C(=O)N2CCCCC2)[C@@]2(CCc3ccccc3)c3[nH]c4cc(-c5ccco5)ccc4c3CCN2C1=O | 44.7µM* | nt | nt | ? | -14.2%
COc1ccc(-c2noc(N3CCC(C(=O)N4CCN(c5cccc(OC)c5)CC4)CC3)n2)cc1 | -18.2% | -10.0%[59 µM] | -18.8% | 15.0%[57 µM] | nt
COC(=O)c1ccc2nc(C)cc(Nc3cccc(Cl)c3C)c2c1 | -9.7% | ? | 1.7% | 44.3% | nt
CC(C)(C)C(=O)Nc1cc(S(=O)(=O)N2CCCCC2)ccc1N1CCCCC1 | -20.6% | 39.8µM* | 1.8% | 28.2% | nt
COc1cccc(NC(=O)CCC2CCN(C(=O)c3scnc3C)CC2)c1 | -11.8% | 26.7% | -6.3% | 17.7% | nt
Cc1ccc(-c2nc(S(=O)(=O)c3ccc(C)cc3)c(SCC(=O)NCC3CCCO3)o2)cc1 (stereo not drawn) | -3.6% | 44.7µM* | -1.9% | 18.7% | nt
Cc1ccc(NC(=O)CN2C(=O)S/C(=C/c3ccc(O)c([N+](=O)[O-])c3)C2=O)cc1C | 22.4µM* | nt | 14.1µM* | ? | 25.1µM*
Cc1cc(C)n(-c2ccc(C(=O)Nc3cccc([N+](=O)[O-])c3)cc2)n1 | -7.5%[11.4 µM] | 0.9% | -3.4% | -10.2% | nt
COc1ccc(NC(=O)c2c(NCc3ccc(OC)c(OC)c3OC)sc3c2CCC3)c(OC)c1 | ? | 12.6µM* | -30.1% | -14.6% | nt
O=C(OCC(=O)c1ccccc1Cl)C1=NN(c2ccccc2)C(=O)CC1 | -26.0% | nt | nt | 14.1% | -5.1%
CN1C(C(=O)c2ccccc2)=C(NC(=O)c2ccccc2Br)c2ccccc2S1(=O)=O | -23.6% | ? | ? | 25.1% | nt
CCCCn1c(CNC(=O)C23CC4CC(CC(C4)C2)C3)nnc1SCC(=O)Nc1ccccc1 | -22.6% | -5.9%[59 µM] | ? | 23.1% | nt
CCOc1nc2c(c(-c3cccs3)c1C#N)Cc1ccccc1-2 | -2.1% | -36.9% | 4.4% | 13.2% | 1.0%
CCOc1ccc(C(=O)N2CCC(c3ccncc3)CC2)cc1 | 7.0% | -4.3%[59 µM] | -3.1% | 39.4% | nt
CC(C)(C)c1ccc(OCCNC(=S)Nc2ccccc2)cc1 | -15.8% | 56.8%[12.7 µM] | -11.3% | 26.5% | -13.8%
O=C(Nc1ccc(Cl)cc1)N(CCCN1CCOCC1)Cc1cccs1 | -28.4% | 9.2% | -3.6% | 16.8% | nt
O=C(O)c1ccccc1-c1nc2ccccc2[nH]1 | ? | 44.7µM* | -27.9% | 13.5% | -0.2%
O=C(N/N=C/c1ccncc1)c1cccc(NC(=O)c2ccc(Cl)cc2)c1 | -28.8% | 15.8µM* | -4.3% | ? | 22.7%
SMILES | JMJD2A Tudor | G9a inh | BAZ2B block | HP1b binding inh | L3MBTL1 block
Cc1ccc(S(=O)(=O)NC(N)=NCCC[C@@H](N)C(=O)Nc2cc(C(F)(F)F)ccc2Cl)cc1 | -25.3% | nt | nt | nt | nt
O=C(O)C1Cc2ccccc2CN1S(=O)(=O)c1ccc2ccccc2c1 (stereo not drawn) | 50.1µM* | 7.94µM* | 50.1µM* | 7.8% | nt
O=C(NCc1ccc2[nH]c3c(c2c1)CCCC3)c1ccc(S(=O)(=O)N2CCCCC2)cc1 | -21.1% | 70.8µM* | -32.4% | 7.1% | -12.3%
CN(C)S(=O)(=O)c1cccc(NC(=O)CSc2cccc3cccnc23)c1 | ? | 56.2µM* | 56.2µM* | -7.4% | nt
COc1cc(CN2CCCCCC2)cc(OC)c1OC | 5.01µM* | 31.6µM* | ? | ? | 9.5%
CCOc1ccc(CNCc2c(C(=O)O)n(Cc3ccc(OC)cc3)c3ccccc23)cc1 | -29.3% | ? | ? | -1.6% | nt
COc1ccccc1CNCc1cc(OC)c(OC)c(OC)c1 | 39.8µM* | 7.94µM* | 79.4µM* | 70.8µM* | nt
COc1cc(OC)c(NS(=O)(=O)c2coc(C(N)=O)c2)cc1Cl | -29.6% | 70.8µM* | -5.6% | 36.1% | nt
COc1ccc(CNC(=O)C2CCCN2)cc1OC (stereo not drawn) | 3.16µM* | 17.8µM* | 44.7µM* | 79.4µM* | 4.3%
O=C(Nc1nnc(-c2cccs2)o1)c1ccco1 | 44.7µM* | 10µM* | 35.5µM* | 44.6% | nt
O=C(CCNC(=O)c1ccc(Br)cc1)Nc1ccccc1N1CCCCC1 | -6.9% | 56.2µM* | -2.3% | 15.9% | 2.0%
CC(C)(C)OC(=O)CN1C(=O)S/C(=C\c2ccc(-c3cccc(C(=O)O)c3)o2)C1=O | nt | 56.2µM* | ? | nt | ?
O=C(N/N=C/c1cccnc1)c1ccc(Cl)c(Cl)c1 | 3.2% | nt | nt | 36.6% | nt
COc1cccc(OC)c1OCCNC(C)(C)C | 8.91µM* | nt | 50.1µM* | -11.4% | 3.9%
CCOC(=O)C1=C[C@@]2(CC)CCCN3CCc4c(n1c1ccccc41)C32 (stereo partly drawn) | nt | -28.2%[2.33 µM] | nt | nt | nt
COC(=O)c1ccc(CSc2ccc3nnc(-c4cccc(F)c4)n3n2)o1 | 89.1µM* | 17.8µM* | -2.4% | ? | 10.6%
CN(C)CCCN=Cc1c(O)n(Cc2ccc3c(c2)OCO3)c(=O)c2ccccc12 | nt | ? | ? | nt | -8.3%
Cc1ccccc1C(=O)Nc1cccc(C(=O)OCc2cc(=O)n3c(C)csc3n2)c1 | -9.9% | 12.3%[59 µM] | -10.2% | 19.1% | nt
CC(=O)Nc1ccc(NC(=O)COC(=O)c2c3c(nc4ccccc24)CCN(Cc2ccccc2)C3)cc1 | -30.9%[57.1 µM] | 50.1µM* | -31.8% | -24.9% | -11.3%
O=C(N/N=C/c1sc(N2CCCCC2)nc1-c1cccs1)C1CC1 | ? | 25.1µM* | 13.0% | 19.9% | 11.5%
